Assay outcomes (PubChem BioAssay)
A selection: hits, their analogues and other compounds. The true share with any hit is near 13%.
Shiga inhibitor: blocks Shiga toxin action in Vero cells; Vero cells, Shiga toxin protein synthesis inhibition reporter; inhibition, % at 38.7 µM; 290,000 compounds, 9.2% hits; in the data active means inhibition mostly above about 28%, no sharp cut-off; inactive means mostly below about 43%; further: 0% is about no effect
Marburg entry inh: inhibitors of Marburg virus binding or cell entry. Marburg virus pseudotyped entry inhibition, cell reporter. Potency, µM (highest dose often 37.8 µM), inactives show at the highest dose activity change, negative = inhibition, usual class: inhibitors. 300,000 compounds, 1.8% hits. AID 540276; calls by dose curve; tested in HEK293 cells; further: potency means the concentration at half of the fitted maximal effect; on the % scale 0 is the no-effect control and ±100 the full control effect
Cycloheximide cs: counter-screen for Shiga toxin inhibitors: cycloheximide protein synthesis inhibition; cell reporter, cycloheximide protein synthesis inhibition counterscreen; max response, %; 300,000 compounds, 12% hits; in the data active means max response mostly above about 13%, no sharp cut-off; inactive means mostly below about 14%; further: read at 38.3 µM for the half of the compounds with a filed dose; 0% is about no effect
HCV inhibitor: blocks hepatitis C virus; Huh7.5.1 HCVcc-Cre infection, luciferase reporter, 44 h; AID 651820; Potency, µM (doses to about 41.8 µM), without a hit: at the top dose activity change, negative = inhibition, usual class: inhibitors; 340,000 compounds, 3.4% hits; active means well fitted inhibition curve with a large enough effect; inconclusive means small, poorly fitted or top-dose-only effect, or another doubt; inactive means no such curve, though single readings can be large or run the other way; further: potency means the concentration at half of the fitted maximal effect; on the % scale 0 is the no-effect control and ±100 the full control effect
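Cells seeded at 1,000/well and cultured 4 h, then compounds added followed by HCVcc-Cre virus (~0.5 moi). After 44 h further culture, luciferase substrate was added, plates held 15 min at room temperature, and luminescence read for 15 sec.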
FMDV antiviral: blocks foot and mouth disease virus; 410,000 compounds, 1.2% hits; FMDV antiviral cell-based qHTS; Potency, µM (titrated, usually from 57.9 µM), for the others: top-dose activity change, negative = inhibition, usual class: inhibitors; AID 1159524; calls by dose curve; tested in HEK293T cells; further: read-out not given here; potency means the concentration at half of the fitted maximal effect; on the % scale 0 is the no-effect control and ±100 the full control effect; nearly all actives have a fitted effect of over 45% in size
Lassa entry inh: Lassa virus entry inhibition. Potency, µM (highest dose often 37.9 µM), for the others: top-dose activity change, negative = inhibition, most hits filed as inhibitors. Lassa virus pseudotype entry inhibition, cell reporter. 300,000 compounds, 1.2% hits; calls by dose curve; tested in HEK293 cells; further: potency means the concentration at half of the fitted maximal effect; on the % scale 0 is the no-effect control and ±100 the full control effect; nearly all actives have a fitted effect of over 50% in size
Numbers without * were called inactive; ! = a repeat was not active; [ ] = dose if it differs, or a comment.

What do the screens show for `Cc1onc(-c2cccc(Cl)c2Cl)c1C(=O)O/N=C(\N)c1ccc([N+](=O)[O-])o1`?
Shiga inhibitor: 32; Marburg entry inh: 12%[14.2 µM]; Cycloheximide cs: 9.1*; HCV inhibitor: inconclusive; FMDV antiviral: inconclusive; Lassa entry inh: 8%

How did COc1ccc(NC(=O)CSc2ccccc2)cn1 do in these assays?
Shiga inhibitor: 49*; Marburg entry inh: inconclusive; Cycloheximide cs: 27*; HCV inhibitor: -6%; FMDV antiviral: 33%; Lassa entry inh: inconclusive

Results for O=C(Cn1ccsc1=NC(=O)c1ccco1)c1ccccc1 ?
Shiga inhibitor: 32; Marburg entry inh: 6%; Cycloheximide cs: 24*; HCV inhibitor: -18%; FMDV antiviral: -19%; Lassa entry inh: 27%

What do the screens show for `CCOC(=O)C1CCN(C(=O)C(C)N(c2ccc(Oc3ccccc3)cc2)S(C)(=O)=O)CC1` (centres undefined)?
Shiga inhibitor: 3; Cycloheximide cs: -2; HCV inhibitor: 10µM*; FMDV antiviral: inconclusive

How did COc1ccc(CN2C(=O)C(CC(=O)NCCN3CCOCC3)CC(C(=O)N3CCCCCC3)=C2C)cc1 (centres undefined) do in these assays?
FMDV antiviral: -20%

What do the screens show for `OC1CCC(Br)CC1C1NC2=C(CCCC2)S1` (centres undefined)?
Marburg entry inh: 11%

Results for Cc1csc(NC(CO)c2nc3ccccc3n2CCOCCO)n1 (centres undefined) ?
HCV inhibitor: 18%; FMDV antiviral: -3%

What do the screens show for `CCC(=O)Nc1ccc(Cl)c(-c2nc3ncccc3o2)c1`?
Marburg entry inh: 12%; Cycloheximide cs: -1; HCV inhibitor: -17%; FMDV antiviral: -17%; Lassa entry inh: -14%

How did Cn1c(=O)c2c(nc3sccn32)n(C)c1=O do in these assays?
Shiga inhibitor: 11; Marburg entry inh: 29%; Cycloheximide cs: 20*; HCV inhibitor: 16%; FMDV antiviral: 0%; Lassa entry inh: 6%

How did COc1ccc(OC)c(NC(=S)NN2CCOCC2)c1 do in these assays?
Shiga inhibitor: -3; Marburg entry inh: 2%; Cycloheximide cs: 2; HCV inhibitor: 20%; FMDV antiviral: 23%; Lassa entry inh: 4%

What do the screens show for `COc1ccc(OC)c(/C=C/C(=O)OCC(=O)Nc2cccc(Oc3ccccc3)c2)c1`?
Shiga inhibitor: -9; Marburg entry inh: 0%; Cycloheximide cs: -2; HCV inhibitor: -19%; FMDV antiviral: -8%; Lassa entry inh: inconclusive

What do the screens show for `COc1ccccc1OCC(O)Cn1nc(C)cc1C` (centres undefined)?
Shiga inhibitor: 104*; Marburg entry inh: 28%; Cycloheximide cs: 54*; HCV inhibitor: 8%; FMDV antiviral: 10%; Lassa entry inh: 23%

How did CN(Cc1ccon1)C(=O)CCc1nnc(Cc2ccc(-c3ccccc3)cc2)o1 do in these assays?
Shiga inhibitor: 37*; Marburg entry inh: -8%[46.1 µM]; Cycloheximide cs: 24*; HCV inhibitor: -26%; FMDV antiviral: 2%; Lassa entry inh: inconclusive

Results for CC(C)=CCOc1ccc2ccc(=O)oc2c1 ?
Shiga inhibitor: 35*; Cycloheximide cs: 21*; HCV inhibitor: -3%; FMDV antiviral: 21%

What do the screens show for `COc1ccc(OC)c(C2=NOC(C(=O)N3CCCc4ccccc43)C2)c1` (centres undefined)?
Shiga inhibitor: 84*; Marburg entry inh: 17%; Cycloheximide cs: 56*; HCV inhibitor: inconclusive; FMDV antiviral: -4%; Lassa entry inh: 4%

How did C/C(CC(=O)Nc1ccc2c(c1)OCCO2)=N\NC(=O)Cc1ccccc1 do in these assays?
Shiga inhibitor: 9; Marburg entry inh: 9%[46.1 µM]; Cycloheximide cs: 2; HCV inhibitor: 2%; FMDV antiviral: 12%; Lassa entry inh: 15%[46.1 µM]

How did Cc1ccc(C)c(N(CC(=O)NCc2ccccc2)C(=O)c2csnn2)c1 do in these assays?
Shiga inhibitor: -10; Marburg entry inh: 8%[46.1 µM]; Cycloheximide cs: 0; HCV inhibitor: 6%; FMDV antiviral: 25%; Lassa entry inh: -8%[46.1 µM]

Results for O=C(Nc1ccc2c(c1)ncn2C1CCCCC1)c1ccco1 ?
Shiga inhibitor: 91*; Marburg entry inh: 26%; Cycloheximide cs: 37*; HCV inhibitor: -2%; FMDV antiviral: 11%; Lassa entry inh: 9%

Results for Cc1ccc(S(=O)(=O)N2CCC(C(=O)Nc3ccc(S(=O)(=O)N4CCCC4)cc3)CC2)cc1 ?
Marburg entry inh: inconclusive; HCV inhibitor: -21%; FMDV antiviral: -19%; Lassa entry inh: -16%[46.1 µM]

What do the screens show for `O=C1c2ccccc2C(=O)N1c1ncccn1`?
Shiga inhibitor: -7; Marburg entry inh: 1%; Cycloheximide cs: 6; HCV inhibitor: 16%; FMDV antiviral: -31%; Lassa entry inh: 1%

What do the screens show for `CCOc1ccc(-c2cc(C(=O)N3CCN(c4ccccn4)CC3)c3ccccc3n2)cc1`?
Shiga inhibitor: 54*; Marburg entry inh: inconclusive; Cycloheximide cs: 35*; HCV inhibitor: 7.1µM*!; FMDV antiviral: 57%; Lassa entry inh: inconclusive

How did CN(Cc1cnn(C)c1)C(=O)CC1C(=O)NCCN1Cc1cccc(Oc2ccccc2)c1 (centres undefined) do in these assays?
Shiga inhibitor: -2; Marburg entry inh: 7%[46.1 µM]; Cycloheximide cs: 0; HCV inhibitor: 5%; FMDV antiviral: 11%; Lassa entry inh: -8%

How did CCOC(=O)c1sc2nc(-c3ccccc3)ccc2c1N do in these assays?
Shiga inhibitor: 67*; Marburg entry inh: inconclusive; Cycloheximide cs: 92*; HCV inhibitor: 9%; FMDV antiviral: -14%; Lassa entry inh: inconclusive

What do the screens show for `CCN(CC)CCNC(=O)c1ccc(N2CCCCC2)c(NS(=O)(=O)c2ccc(C)cc2)c1`?
Shiga inhibitor: -10; Marburg entry inh: inconclusive; Cycloheximide cs: -2; HCV inhibitor: 11µM*; FMDV antiviral: 0%; Lassa entry inh: -26%

How did Cc1csc(=Nc2ccccc2)n1Cc1ccco1 do in these assays?
Shiga inhibitor: 31; Cycloheximide cs: 29*; HCV inhibitor: 11%; FMDV antiviral: -1%

How did Cc1ccc(NC(=O)CSc2nnc(-c3ccccn3)n2C)cc1 do in these assays?
Shiga inhibitor: -17; Marburg entry inh: 15%; Cycloheximide cs: 1; HCV inhibitor: -12%; FMDV antiviral: -4%; Lassa entry inh: 17%

How did O=C(NCc1ccco1)c1cc2cc3ccc(Cl)cc3nc2o1 do in these assays?
Shiga inhibitor: 4; Marburg entry inh: inconclusive; Cycloheximide cs: 9; HCV inhibitor: inconclusive; FMDV antiviral: 9%; Lassa entry inh: 18µM*

Results for Cc1ccc(-n2c(C)cc(/C=N/NC(=O)c3ccc(CN4CCOCC4)cc3)c2C)cc1 ?
Shiga inhibitor: -14; Marburg entry inh: -18%; Cycloheximide cs: 9; HCV inhibitor: 10µM*; FMDV antiviral: inconclusive; Lassa entry inh: -29%

How did S=C(NCc1cccs1)Nc1ccccc1Cl do in these assays?
Shiga inhibitor: 44*; Marburg entry inh: 0%; Cycloheximide cs: 24*; HCV inhibitor: 12%; FMDV antiviral: 38%; Lassa entry inh: -2%

How did Fc1ccc(CSc2nnc(-c3cccnc3)o2)cc1 do in these assays?
Shiga inhibitor: 31; Cycloheximide cs: 17*; HCV inhibitor: 10%; FMDV antiviral: 33%
